The whole screen tested about 310,000 compounds, of which about 14,000 (4.5%) showed an effect of 50% or more. The effect is printed as a negative number. The list comes from a sample in which strong results are over-represented; it also holds similar structures and randomly drawn compounds.
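Further: peak tail current of the secondary pulse compared with the same well before compound.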

The target of this experiment is human ether-à-go-go-related gene (hERG) potassium channel (human, UniProt Q12809). The experiment in a line: primary screen, population patch clamp on CHO cells stably expressing hERG; higher = less effect of the substance.
Chain of human ether-à-go-go-related gene (hERG) potassium channel (Q12809 whole entry, looked up): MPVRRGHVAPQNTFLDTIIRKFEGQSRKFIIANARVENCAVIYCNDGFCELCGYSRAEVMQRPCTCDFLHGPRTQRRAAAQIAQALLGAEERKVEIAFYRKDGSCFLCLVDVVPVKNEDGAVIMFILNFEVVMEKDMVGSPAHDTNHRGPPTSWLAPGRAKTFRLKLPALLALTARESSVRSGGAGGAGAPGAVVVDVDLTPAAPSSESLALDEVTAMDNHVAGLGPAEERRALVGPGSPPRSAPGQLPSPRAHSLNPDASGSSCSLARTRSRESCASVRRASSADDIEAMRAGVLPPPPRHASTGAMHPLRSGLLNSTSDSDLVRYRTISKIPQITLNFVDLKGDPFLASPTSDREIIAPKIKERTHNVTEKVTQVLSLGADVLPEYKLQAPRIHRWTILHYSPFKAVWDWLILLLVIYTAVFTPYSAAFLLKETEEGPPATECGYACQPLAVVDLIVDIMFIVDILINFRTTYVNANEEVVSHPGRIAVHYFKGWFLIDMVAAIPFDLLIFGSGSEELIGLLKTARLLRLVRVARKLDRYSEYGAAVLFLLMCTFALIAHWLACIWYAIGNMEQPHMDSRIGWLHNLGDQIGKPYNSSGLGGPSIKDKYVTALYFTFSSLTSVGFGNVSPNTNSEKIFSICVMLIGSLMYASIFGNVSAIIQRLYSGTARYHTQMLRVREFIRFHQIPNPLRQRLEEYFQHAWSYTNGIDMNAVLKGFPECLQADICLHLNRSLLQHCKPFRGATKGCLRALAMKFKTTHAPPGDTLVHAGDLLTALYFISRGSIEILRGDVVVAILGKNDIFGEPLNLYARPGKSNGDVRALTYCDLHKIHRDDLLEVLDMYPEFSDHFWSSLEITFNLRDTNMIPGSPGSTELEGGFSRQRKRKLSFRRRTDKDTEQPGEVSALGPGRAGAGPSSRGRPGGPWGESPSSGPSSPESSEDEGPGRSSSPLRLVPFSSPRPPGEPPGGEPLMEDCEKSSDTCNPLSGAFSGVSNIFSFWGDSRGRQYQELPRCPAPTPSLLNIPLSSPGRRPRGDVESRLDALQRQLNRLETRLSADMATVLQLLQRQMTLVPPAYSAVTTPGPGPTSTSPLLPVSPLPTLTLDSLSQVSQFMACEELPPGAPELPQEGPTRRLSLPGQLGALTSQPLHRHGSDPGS
Turning to `O=C(c1ccc2oc(Cc3ccc(Cl)cc3)nc2c1)N1CC[C@H](O)C1`, the “hERG current change (%, negative = inhibition) at 10uM” value came to 4.21%.
Then `Cc1cc(N2CCOCC2)nc2ccc(Cl)cc12`, with 9.25%; and `O=C(CSc1nnc(-c2ccco2)n1Cc1ccco1)NCc1cccs1`, with -33.1%; and `CC(=O)OCC(=O)NCCCOc1cccc(CN2CCCCC2)c1.Cl`, with -2.29%.
In the case of `CNC(=S)N/N=C/C1=CCC2CC1C2(C)C` (stereo not drawn) it was -3.84%; in that of `Cn1c(=O)c2c(SCc3cccnc3)nc(C3CC3)nc2n(C)c1=O`, -9.63%.
Then `CCOc1cc(/C=N/n2cnnc2)ccc1OS(=O)(=O)c1ccccc1`, with -57.7%; and `Cc1ccc(CN2CCN(Cc3ccc(OCCO)cc3)CC2CCO)o1` (stereo not drawn), with 1.29%; and `Cc1cc(Nc2ccc(Br)cc2)nc(-c2ccccc2O)n1`, with 19.9%.
In the case of `CS(=O)(=O)N1CCN(c2ccc(NC(=O)COc3ccccc3)cc2)CC1`, the “hERG current change (%, negative = inhibition) at 10uM” value is on record as 0.0465%.
Then `Nc1cc(=O)[nH]c(SCC(=O)Nc2ccccc2Sc2ccc(Cl)cc2)n1`, with 14.5%.
Take `CCN(CC)S(=O)(=O)c1cccc(C(=O)NCCCN2CCOCC2)c1`: the “hERG current change (%, negative = inhibition) at 10uM” value turned out to be 9.9%.
Then `Cc1ccc(Cn2c(C(C)Nc3nc(-c4ccc(Cl)c([N+](=O)[O-])c4)cs3)nc3cc(C(F)(F)F)ccc32)cc1` (stereo not drawn), with 5.46%.
Then `CCNC(=O)COC(=O)c1cc(-c2ccccc2)nn1-c1ccccc1`, with -61.8%; and `Cc1cccc(CC(=O)NCCS(=O)(=O)N2CCN(c3cccc(Cl)c3)CC2)c1`, with -20.2%.
Then `Cc1c2cnn(CC(=O)N3CCC4(CC3)OCCO4)c(=O)c2c(C)n1Cc1ccccc1`, with -0.415%; and `CCNC(=O)C(=O)N/N=C/c1cc([N+](=O)[O-])ccc1O`, with 4.32%.
In the case of `O=C(Nc1cccc(F)c1)/C(=C\c1cccnc1)NC(=O)c1ccco1`, the “hERG current change (%, negative = inhibition) at 10uM” value was found to be -22.4%.
In the case of `O=C(NCc1ccco1)c1cc2cc3ccc(Cl)cc3nc2o1` it was 4.32%; in that of `Cc1c(CN2CCC(n3nccc3NC(=O)c3cccc(F)c3)CC2)cnn1C`, 9%.
In the case of `Cc1nc(SC2CC(=O)N(c3ccccc3)C2=O)nc2c1CCCC2` (stereo not drawn) it was -3.22%.
Then `N#CC1=C(N)N(c2ccccc2Sc2ccccc2)C(=O)C1`, with 3.4%; and `NC(=O)CCCC1=NS(=O)(=O)c2ccccc2N1`, with 11.5%; and `N#CCSc1nc2ccccc2c(=O)n1CCCC(=O)NCC1CCCO1` (stereo not drawn), with -12.4%.
For `COc1cc(CNC(=O)C2CC2)ccc1OCc1ccccc1`, the “hERG current change (%, negative = inhibition) at 10uM” value is given as -11.8%.
On to `O=C(COC(=O)c1cc(-c2ccncc2)nc2ccccc12)Nc1ccc2c(c1)OCO2`, for which the “hERG current change (%, negative = inhibition) at 10uM” value was 2.21%.
Then `Cc1ccc(NC(=O)c2cc([N+](=O)[O-])ccc2N2CCOCC2)cc1S(=O)(=O)N(C)C`, with -52.8%; and `CC1CC(C)CN(C(=O)CCC(=O)Nc2nnc(C(C)C)s2)C1` (stereo not drawn), with 12.6%; and `COc1ccc(/C=C/C(=O)Nc2cc(S(=O)(=O)N3CCOCC3)ccc2N2CCCC2)cc1OC`, with -40.3%.
For `CN1CCN(C(=O)c2cc3nc(-c4ccccc4)cc(-c4ccccc4)n3n2)CC1`, the “hERG current change (%, negative = inhibition) at 10uM” value turned out to be -38.3%.
In the case of `CCOC(=O)C1CCN(Cc2ccc(F)cc2F)CC1` it was 6.65%.
Then `O=C(CSc1n[nH]c(=O)n1-c1ccc2c(c1)OCCO2)Nc1ccccc1`, with 13%; and `CCOC(=O)c1cnc2ccccc2c1NCc1ccco1`, with -56.9%.
In the case of `COc1ccc(Nc2nc(NCCO)nc(N3CCCC3)n2)cc1` it was -38.3%.
Consider `O=C(CSc1ccc2nnc(-c3cccnc3)n2n1)c1ccccc1`, for which the “hERG current change (%, negative = inhibition) at 10uM” value was -70%.
Then `CC(C)Oc1ccc(S(=O)(=O)N2CCOCC2)cc1NC(=O)c1cc([N+](=O)[O-])ccc1N1CCOCC1`, with -45.7%; and `COc1ccc(CNC(=O)C2CCN(c3nccs3)CC2)cc1`, with -31.8%.
Then `Cc1nn(-c2ccccc2)c(N)c1Sc1cccc([N+](=O)[O-])c1.Cl`, with -65.9%; and `Cc1ccc(OCC(O)CN2CCN(CC(O)COc3ccc(C)cc3Cl)CC2)c(Cl)c1` (stereo not drawn), with -24.3%.
In the case of `Cc1nc2sc(C)c(C)c2c(=O)[nH]1` it was 13.7%; in that of `CCOc1ccc(-n2c(SCC(N)=O)nc3c(c2=O)SCC3)cc1`, 12%; in that of `COc1ccc(/C=C(\C#N)C(=O)Nc2cc(S(=O)(=O)N3CCCCC3)ccc2N2CCCCC2)cc1`, 6.92%.
For `COc1ccc(C2=Nn3c(nnc3-c3ccccn3)SC2)cc1OC`, the “hERG current change (%, negative = inhibition) at 10uM” value is -34.3%.
With `Cc1cccc(OCC(O)CN2CCOCC2)c1.Cl` (stereo not drawn), the “hERG current change (%, negative = inhibition) at 10uM” value turned out to be 10.9%.
In the case of `CCOC(=O)CSc1nnc(Cc2ccccc2)n1-c1ccc(C)cc1` it was -37.4%; in that of `CCOC(=O)NNC(=O)CCn1c2c(c3ccccc31)CCCC2`, -16.4%; in that of `COc1ccc(/C=N/Nc2nc3ccccc3[nH]2)cc1OC`, -21.8%.
Then `CCOc1ccc(/C=C(\C#N)C(=O)NCC2CCCO2)cc1OCC` (stereo not drawn), with -5.95%; and `O=C(NCC1CCCN(C(=O)c2cccnc2)C1)c1ccc(-c2ccccc2)cc1` (stereo not drawn), with -26.8%.
Then `O=C(CCC(=O)c1ccc(F)cc1)Nc1cccnc1`, with 1.31%.
Consider `COc1ccc2cc(C(=O)NCc3ccccc3CN3CCCC3)ccc2c1`, for which the “hERG current change (%, negative = inhibition) at 10uM” value was -68.2%.
In the case of `CCOCCCNC(=S)N(CCN(CC)CC)Cc1cc2cc3c(cc2[nH]c1=O)OCCO3` it was 7.75%; in that of `Cc1c(N/C(=N/S(=O)(=O)c2ccc(Cl)cc2)c2ccccc2)c(=O)n(-c2ccccc2)n1C`, -20.6%; in that of `O=C(Cn1cnc2ccccc21)Nc1ccc(C(=O)O)cc1.O=C(O)C(=O)O`, -71.4%.
Then `CN1CCN(c2ccc(NC(=O)COc3ccc4ccccc4c3)cc2)CC1`, with -17.3%; and `O=C(CSc1ccc(F)cc1)Nc1ccc(N2CCOCC2)c(Cl)c1`, with -20.3%; and `COc1ccc(-c2coc3c(CN4CCCCC4C)c(O)ccc3c2=O)cc1` (stereo not drawn), with -39.4%.
Then `CCOC(=O)c1cccc(COC(=O)c2cccc(-c3nnc(-c4ccccc4)o3)c2)c1`, with -2.94%; and `CCn1c(SCC(=O)NCc2ccc3c(c2)OCO3)nnc1-c1ccco1`, with -5.03%.
In the case of `CCOC(=O)C1=C(C)N(CCCC(=O)O)C(=O)NC1c1ccccc1OS(=O)(=O)c1ccc(C)cc1` (stereo not drawn), the “hERG current change (%, negative = inhibition) at 10uM” value was found to be -15.2%.
As for `Cc1ccc(C(=O)Nc2ccc(Cl)cc2C(=O)c2ccccc2)cc1`, the “hERG current change (%, negative = inhibition) at 10uM” value is on record as 17.1%.
In the case of `O=C(CCC1CCCC1)N[C@@H](Cc1ccc(O)cc1)C(=O)O` it was 28.8%; in that of `CCCCN(CCCC)/C(N)=N/c1nc(C)cc(C)n1`, -80.2%.
Then `COc1cccc(CN2CC=C(c3ccc(F)cc3)CC2)c1`, with -26.5%; and `CC(C)CC(=O)CN1C(=O)C2(OCCO2)c2ccccc21`, with 13.2%.
Then `CCCNC(=O)c1ccc(N2CC3CC(C2)c2cccc(=O)n2C3)c(NC(=O)Nc2ccc(CC)cc2)c1` (stereo not drawn), with -78.7%; and `O=C1c2ccccc2C(=O)N1CCCc1nc2ccccc2c(=O)n1-c1cccnc1`, with -39.7%; and `COc1ccc(/C=N/Nc2cc(C)nc3ccccc23)cc1`, with -63.3%.
As for `Nc1nc(Cl)cc(Sc2ccc(F)cc2)n1`, the “hERG current change (%, negative = inhibition) at 10uM” value is on record as 7.51%.
In the case of `COCCn1c(SCC(=O)Nc2cc(C(C)(C)C)nn2-c2ccccc2)nc2ccccc2c1=O` it was -4.39%; in that of `COC(=O)c1ccc(OCC(O)CN2CCOCC2)cc1` (stereo not drawn), 15%.
With `COc1ccc(S(=O)(=O)N2CCOC2CNC(=O)C(=O)NCc2ccc3c(c2)OCO3)cc1` (stereo not drawn), the “hERG current change (%, negative = inhibition) at 10uM” value is listed as -25.6%.
In the case of `CCC(=O)c1ccccc1OCCCN1CCC(Cc2ccccc2)CC1.O=C(O)C(=O)O` it was -78.5%.
In the case of `CC(C)c1ccc(/C=N\NC(=O)c2ccc(Cn3cccn3)o2)cc1` it was -42%; in that of `COCCNC(=O)C(=O)NCC1OCCN1S(=O)(=O)c1ccc(C)cc1` (stereo not drawn), 15.7%; in that of `COc1ccc(C2=Nn3c(nnc3-c3ccncc3)SC2)cc1OC`, -70.8%.
In the case of `COc1ccc(NC(=O)Cn2cc(C#N)c3ccccc32)cc1` it was 15.3%; in that of `COCCn1nnnc1CN1CCC(Cc2ccccc2)CC1.Cl`, -3.18%.
Consider `Cc1ccc(-n2c(SCC(=O)Nc3ccc4c(c3)OCCO4)nnc2-c2ccco2)cc1`, for which the “hERG current change (%, negative = inhibition) at 10uM” value was -30.9%.
In the case of `COc1ccc2ccccc2c1CNC(C)CCc1ccccc1.O=C(O)C(=O)O` (stereo not drawn) it was -77.8%.
Then `COc1ccc2cc(C(=O)OC(C)C)sc(=O)c2c1OC`, with 2.45%; and `CCCCNC(=O)C1CCN(Cc2ccccn2)CC1`, with 12%.
In the case of `CC(C)NCCCOc1ccc(Cl)cc1Br.O=C(O)C(=O)O` it was -54.4%; in that of `O=C(O)c1ccc(/C=N/Nc2nc(N3CCCCC3)nc(N3CCCCC3)n2)cc1`, 18.4%; in that of `COc1ccc(S(=O)(=O)N2CCCCC2)cc1NC(=O)CSc1ncnc2ccccc12`, -51.2%.
Take `CCOC(=O)c1c(-n2c(C)cc(C=C3C(=O)NC(=S)NC3=O)c2C)sc2c1CCCC2`: the “hERG current change (%, negative = inhibition) at 10uM” value was -5.55%.
Consider `Brc1nc(-c2ccccc2)nc(-c2ccccc2)c1Br`, for which the “hERG current change (%, negative = inhibition) at 10uM” value is on record as -5.38%.

Values taken from PMC4336329 (PLoS ONE, 2015).
